The list is not random: actives were taken first. Their share in the collection is about 2.2%.
TWEAK-Fn14 inh = TWEAK-Fn14 signaling inhibition; TWEAK-stimulated Fn14 reporter cells, luciferase luminescence, 8 h; inhibition, % at 10 µM; 360,000 tested, 2% active; AID 1159606; in the data active = inhibition above about 50%
HSP90 inh = inhibitors of HSP90 luciferase refolding in rabbit reticulocyte lysate; AID 1789; 290,000 tested, 0.91% active; luciferase refolding luminescence, 3 h; inhibition, % at 5.6 µM;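 active = inhibition above the screen-wide mean plus 3 SD, computed separately per campaign, cut at about 16% in these data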;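 also: inhibitors lower the luminescence because luciferase stays unfolded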
LGR2 inh = blocks bursicon-induced cAMP signaling via Drosophila LGR2. HEK293 LGR2, CRE-luciferase, bursicon-stimulated, 4 h. inhibition, % at 9.99 µM. 380,000 tested, 0.35% active;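 active = drop in luminescence signal, shown as inhibition above about 50% in the replicate tests, limit read from the data, passing the limit was not always enough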;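 also: agonist challenge used bursicon conditioned medium at about half maximal strength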
TROY signal inh = blocks TROY-dependent signaling in reporter cells | AID 1347056 | inhibition, % at 10 µM | 360,000 tested, 0.98% active | Q293 LMP1-TROYcd NF-kB luciferase reporter, 4 h;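 active = compounds whose plate-normalised and pattern-corrected inhibition of the luciferase reporter signal at the single screening dose is 50% or more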
Hits are given with their value.

How did C[C@H]1CN([C@@H](C)CO)C(=O)c2cccc(NC(=O)Nc3cccc4ccccc34)c2O[C@H]1CN(C)C(=O)Nc1ccccc1 do in these assays?
LGR2 inh: inactive

Results for C[C@@H]1CN([C@@H](C)CO)C(=O)c2cc(C#Cc3ccccc3F)cnc2O[C@H]1CN(C)S(=O)(=O)c1ccccc1F ?
LGR2 inh: inactive

Results for Nc1ncnc(N2CCc3ccccc32)c1[N+](=O)[O-] ?
TWEAK-Fn14 inh: 84; HSP90 inh: inactive; LGR2 inh: inactive; TROY signal inh: 61

What do the screens show for `COC(=O)c1c(-c2cccs2)csc1NC(=O)CN1CCOCC1`?
TWEAK-Fn14 inh: inactive; HSP90 inh: inactive; TROY signal inh: 67

How did COc1ccc(NC(=O)N(C)C[C@H]2OCCCC[C@@H](C)Oc3ccc(NS(=O)(=O)c4ccc(Cl)cc4)cc3C(=O)N([C@@H](C)CO)C[C@@H]2C)cc1 do in these assays?
LGR2 inh: inactive

Results for CC(=O)C(=Cc1cccc(C#N)c1)C(=O)c1ccccc1 ?
TWEAK-Fn14 inh: 77; LGR2 inh: inactive; TROY signal inh: inactive

How did O=C(NC(Nc1ncc(S(=O)(=O)c2ccc([N+](=O)[O-])cc2)s1)(C(F)(F)F)C(F)(F)F)c1ccc(Cl)cc1 do in these assays?
TWEAK-Fn14 inh: inactive; HSP90 inh: inactive; TROY signal inh: 53

Results for COc1cccc(N/C=C/C(=O)c2ccc(Br)cc2)c1 ?
TWEAK-Fn14 inh: inactive; HSP90 inh: inactive; TROY signal inh: inactive

What do the screens show for `Cc1nn(C(=O)c2c(-c3ccccc3)noc2C)c(C)c1N=Nc1cc(C(F)(F)F)cc(C(F)(F)F)c1`?
TWEAK-Fn14 inh: inactive; HSP90 inh: inactive; LGR2 inh: inactive; TROY signal inh: 68

Results for O=C(C[C@@H]1C=C[C@@H](NC(=O)CC2CC2)[C@H](CO)O1)NCc1ccccc1 ?
LGR2 inh: inactive

Results for Cc1cc(C(=O)COc2cccnc2[N+](=O)[O-])c(C)n1Cc1ccco1 ?
TWEAK-Fn14 inh: inactive; HSP90 inh: inactive; LGR2 inh: inactive; TROY signal inh: inactive

Results for CC(C)C[C@H](CO)Nc1nc(Nc2cccc(Cl)c2)c2ncn(C(C)C)c2n1 ?
TWEAK-Fn14 inh: 79; LGR2 inh: inactive; TROY signal inh: inactive

How did COc1ccc(NC(=O)CCCC(=O)NCCc2ccc(OC)c(OC)c2)cc1 do in these assays?
TWEAK-Fn14 inh: 88.8; HSP90 inh: inactive; LGR2 inh: inactive; TROY signal inh: inactive

Results for Cc1cccc(OCc2cc(-c3ccccc3)no2)c1C ?
TWEAK-Fn14 inh: inactive; HSP90 inh: inactive; LGR2 inh: inactive; TROY signal inh: inactive

Results for Cc1ccc(NC2=C(Cl)C(=O)c3ccccc3C2=O)cc1 ?
TWEAK-Fn14 inh: inactive; HSP90 inh: inactive; LGR2 inh: inactive; TROY signal inh: inactive

What do the screens show for `COCCCN=C1NN=C(c2cc(C)n(Cc3ccco3)c2C)CS1`?
TWEAK-Fn14 inh: inactive; HSP90 inh: inactive; LGR2 inh: inactive; TROY signal inh: inactive

Results for C=CC[C@@H](CC(=O)N[C@H](CO)Cc1ccccc1)C(=O)N[C@H](COC(=O)[C@@H](CC=C)Cc1ccc(F)cc1)Cc1c[nH]c2ccccc12 ?
TWEAK-Fn14 inh: 66; LGR2 inh: inactive; TROY signal inh: 69

How did C[C@@H]1CN([C@@H](C)CO)C(=O)Cc2cc(NC(=O)Nc3ccccc3)ccc2O[C@H]1CN(C)CC1CCCCC1 do in these assays?
LGR2 inh: inactive

Results for COc1ccc(NC(=O)c2cc(-c3cc(C)cc(C)c3O)n[nH]2)cc1Cl ?
TWEAK-Fn14 inh: 82; HSP90 inh: inactive; TROY signal inh: 64

What do the screens show for `C#CCn1cc(/C=N/Nc2nc3ccccc3[nH]2)c2ccccc21`?
TWEAK-Fn14 inh: 53; HSP90 inh: inactive; LGR2 inh: inactive; TROY signal inh: inactive

Results for CC1CCN(C2=NC(=O)/C(=C/c3cn(-c4ccccc4)nc3-c3cccc(S(=O)(=O)N(C)C)c3)S2)CC1 ?
TWEAK-Fn14 inh: 76; HSP90 inh: inactive

How did O=C1OCCC1Sc1nnc(-c2ccc(Br)cc2)o1 (stereo not drawn) do in these assays?
TWEAK-Fn14 inh: 59; HSP90 inh: inactive; TROY signal inh: inactive

Results for CNC(=O)C[C@H]1CC[C@H]2[C@H](COc3ccc(NC(=O)c4ccc(F)cc4)cc3C(=O)N2C)O1 ?
LGR2 inh: inactive

Results for COC(=O)C1=C(C)N(c2ccc(Cl)cc2)/C(=C/c2ccc(O)cc2)C1=O ?
TWEAK-Fn14 inh: 57; HSP90 inh: inactive; LGR2 inh: inactive; TROY signal inh: inactive

What do the screens show for `COc1ccc(Nc2nc(-c3sc(NC(C)=O)nc3C)cs2)cc1`?
HSP90 inh: inactive

How did CCOc1ccccc1NC(=O)c1nc(S(=O)(=O)Cc2ccccc2)ncc1Cl do in these assays?
TWEAK-Fn14 inh: 74; HSP90 inh: inactive; LGR2 inh: inactive; TROY signal inh: 75

Results for COCC(=O)N1CCC2(CC1)CN(C(=O)NC1CCCC1)[C@H](CO)c1c2c2ccc(OC)cc2n1C ?
LGR2 inh: inactive

How did C[C@H](NC(=O)C[C@H]1C=C[C@@H](NC(=O)C2CCC2)[C@@H](CO)O1)c1ccccc1 do in these assays?
LGR2 inh: inactive

How did COc1ccc(S(=O)(=O)Nc2ccc3c(c2)C(=O)N([C@H](C)CO)C[C@@H](C)[C@H](CN(C)Cc2ccc4c(c2)OCO4)OCCCC[C@H](C)O3)cc1 do in these assays?
LGR2 inh: inactive

What do the screens show for `COc1ccc(C=CC(=O)c2ccc(OC)c(OC)c2)cc1O`?
TWEAK-Fn14 inh: inactive; LGR2 inh: inactive; TROY signal inh: inactive

Results for Cc1ccc(CSc2nccc(-c3c(C)nc4ccccn34)n2)cc1 ?
TWEAK-Fn14 inh: 57.0; HSP90 inh: inactive; LGR2 inh: inactive; TROY signal inh: inactive

Results for COc1c(C(=O)Nc2ccc(Cc3ccncc3)cc2)ccc2ccccc12 ?
TWEAK-Fn14 inh: inactive; HSP90 inh: inactive; LGR2 inh: inactive; TROY signal inh: 57

What do the screens show for `O=C(O)c1cccc(NC2=C(n3nnc4ccccc43)C(=O)c3ccccc3C2=O)c1`?
TWEAK-Fn14 inh: inactive; HSP90 inh: inactive; LGR2 inh: inactive; TROY signal inh: inactive

What do the screens show for `C[C@@H]1CN([C@H](C)CO)S(=O)(=O)c2ccc(C#CC3CC3)cc2O[C@@H]1CN(C)Cc1ccc(F)cc1`?
LGR2 inh: inactive

Results for COc1ccccc1C1CCN(Cc2ccc(Cl)c(Cl)c2)CC1 ?
TWEAK-Fn14 inh: inactive; HSP90 inh: inactive; LGR2 inh: inactive; TROY signal inh: inactive

What do the screens show for `CC(=O)N(C)C[C@H]1Oc2cc(-c3ccccc3C)ccc2S(=O)(=O)N([C@H](C)CO)C[C@@H]1C`?
LGR2 inh: inactive

What do the screens show for `Cn1cc(C(=O)c2ccc(Cl)cc2Cl)cc1C(=O)N/N=C(\N)COc1ccc(Cl)cc1Cl`?
TWEAK-Fn14 inh: 57.4; HSP90 inh: inactive; TROY signal inh: inactive

What do the screens show for `C[C@H]1CN([C@@H](C)CO)C(=O)c2cc(NC(=O)C3CCCCC3)ccc2O[C@@H]1CN(C)Cc1ccc(C(=O)O)cc1`?
LGR2 inh: inactive

What do the screens show for `O=C(Nc1ccc(F)cc1)Nc1cc(OCC(F)(F)F)cc(OCC(F)(F)F)c1`?
TWEAK-Fn14 inh: 54.0; HSP90 inh: inactive; LGR2 inh: inactive; TROY signal inh: 52.5

What do the screens show for `COc1ccc(CNC(=S)Nc2ccc(Br)cc2)cc1`?
TWEAK-Fn14 inh: 64.3; HSP90 inh: inactive; LGR2 inh: inactive; TROY signal inh: inactive

How did CCC(=O)N(C)C[C@H]1Oc2cc(-c3ccccc3OC)ccc2S(=O)(=O)N([C@@H](C)CO)C[C@H]1C do in these assays?
LGR2 inh: inactive
